Assay results published in PubChem BioAssay (NCI).
This is part of a sample that, as a whole, favours compounds with a hit. Of some 83,000 tested, about 20% had one in any assay.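 Testing used 96-well plates and a 48-hour single-concentration exposure. Example: -40 means 40% of the starting cells died.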 Calls of active or inactive are those of the source. The calls were made as follows: active = growth percent below 10; inactive = the rest.

What was measured:
Assay in all cases: NCI-60 one-dose screen, 48 h (100 = growth as untreated, 0 = no growth, -100 = all killed)
Details in all cases: 10 µM unless noted
[1] = system: HCT-15 colon
[2] = system: HT29 colon
[3] = system: SNB-75 CNS
[4] = system: U251 CNS
[5] = system: PC-3 prostate
[6] = system: SK-MEL-5 melanoma
[7] = system: UACC-62 melanoma
[8] = system: LOX IMVI melanoma
[9] = system: SK-MEL-28 melanoma
[10] = system: SK-MEL-2 melanoma
[11] = system: EKVX NSCLC
[12] = system: SN12C renal
[13] = system: UO-31 renal
[14] = system: TK-10 renal
[15] = system: ACHN renal
[16] = system: CAKI-1 renal
[17] = system: A498 renal
[18] = system: CCRF-CEM leukemia
[19] = system: MOLT-4 leukemia
[20] = system: SNB-19 CNS

Measured: growth

O=C1C[C@H](Sc2nc(-c3ccc(F)cc3)cc(C(F)(F)F)n2)[C@H]2CO[C@@H]1O2
inactive: [1] 63.1% | [2] 75.5% | [3] 98.3% | [4] 98.9% | [5] 96.2% | [6] 97.5% | [7] 98.2% | [8] 34.8% | [9] 105% | [10] 107% | [11] 107% | [12] 92.4% | [13] 88.3% | [14] 99.2% | [15] 88.9% | [16] 81.5% | [17] 105% | [18] 51.1% | [19] 78.3%

Cc1ccc(Nc2c(C(N)=O)cnc3ccc(-c4csc(N)n4)cc23)cc1
inactive: [1] 98.7% | [2] 103% | [3] 96.9% | [20] 102% | [5] 97.6% | [7] 102% | [8] 96.2% | [9] 101% | [10] 110% | [12] 108% | [13] 88.7% | [14] 96.2% | [15] 84.7% | [17] 73.3% | [18] 104% | [19] 95.3%

O=C1Nc2ccccc2/C1=C/C(=N/c1nnc(-c2ccc(Cl)cc2)s1)c1ccccc1
active: [1] 3.35% | [2] -56.3% | [8] -79.3% | [13] -69.2% | [14] -36.4% | [15] -71.4% | [18] -42.7% | [19] -26.4%
inactive: [3] 76.4% | [20] 100% | [5] 75.7% | [7] 51.7% | [9] 61.2% | [10] 97.2% | [12] 35.5% | [16] 15%

COc1ccc(-c2cc(-c3cccnc3)nc3sc4c(=O)n(-c5ccc(C)cc5)nnc4c23)cc1OC
inactive: [1] 103% | [2] 105% | [3] 85.8% | [4] 104% | [5] 95.8% | [6] 97.4% | [7] 98.7% | [8] 97.2% | [9] 99.9% | [10] 107% | [11] 103% | [12] 94.6% | [13] 81.1% | [14] 115% | [15] 93.7% | [16] 83.1% | [17] 88.8% | [18] 104%

Cn1c2ccccc2c2c3c(c4c5ccccc5n(CCCCCC#N)c4c21)C(=O)N(O)C3=O
inactive: [1] 13.9% | [3] 17.2% | [4] 12.8% | [5] 24.3% | [10] 34.5% | [11] 88.2% | [12] 10.8% | [14] 42.1%
active: [2] 4.37% | [6] -80.3% | [7] -18.5% | [8] -66.7% | [9] 6.74% | [13] 2.03% | [15] -0.622% | [16] -32.3% | [17] -32% | [18] 3.22% | [19] 1.13%

O=C(CNC1C2CC3CC(C2)CC1C3)Sc1nnc2sc3ccccc3n12 (stereo not drawn)
inactive: [1] 105% | [2] 106% | [3] 76.5% | [4] 104% | [5] 77.4% | [6] 93.9% | [7] 88.2% | [8] 94.5% | [9] 112% | [10] 108% | [11] 93% | [12] 101% | [13] 78.3% | [14] 127% | [15] 100% | [16] 76.4% | [17] 107% | [18] 86.1%

NS(=O)(=O)N(c1cc(C(F)(F)F)cc(C(F)(F)F)c1)C1CCN(Cc2ccc(F)cc2)CC1
inactive: [1] 24.4% | [3] 55.3% | [4] 59.8% | [5] 34.2% | [6] 32.2% | [7] 57.1% | [8] 68.9% | [9] 82.1% | [10] 74.2% | [11] 72.2% | [12] 42.2% | [13] 35.6% | [14] 81.4% | [15] 75.2% | [16] 62.5% | [17] 76.3% | [18] 64% | [19] 39%
active: [2] 8.44%

Cc1ccc(NC(=O)c2sc3nc4c(cc3c2N)C(=O)CCC4)cc1C
active: [2] 9.71% | [3] -10.3% | [17] -2.89%
inactive: [1] 30.6% | [20] 69.3% | [5] 22.4% | [7] 39.6% | [8] 39.2% | [9] 37.3% | [10] 37% | [12] 52.9% | [13] 56.6% | [14] 59.9% | [15] 52.2% | [16] 35.7% | [18] 13.6% | [19] 27.6%

COC1C/C(=N\O)C2OC(c3ccccc3)OCC2O1 (stereo not drawn)
inactive: [1] 97.8% | [2] 113% | [3] 66.1% | [20] 94.3% | [5] 100% | [7] 96.5% | [8] 101% | [9] 101% | [10] 93.3% | [13] 87.2% | [14] 112% | [15] 108% | [16] 97.9% | [17] 89.9% | [18] 96.1% | [19] 97.6%

COCCCN=C(N)c1ccc(NC(=O)c2ccc(C(=O)Nc3ccc(C(N)=NCCCOC)cc3)cc2)cc1
inactive: [1] 118% | [2] 110% | [3] 86.4% | [4] 99.1% | [5] 125% | [6] 78.3% | [7] 91% | [8] 120% | [9] 226% | [10] 102% | [11] 76.9% | [12] 95% | [13] 96.6% | [14] 113% | [15] 113% | [16] 95.2% | [17] 208% | [18] 108% | [19] 85.9%

COc1ccc(/C=c2/c(=O)[nH]c3nc4sc(C)c(C)c4c(=O)n23)cc1
inactive: [1] 73.2% | [2] 88.1% | [3] 93.2% | [20] 88.4% | [5] 91% | [7] 80.4% | [8] 91.1% | [9] 102% | [12] 84% | [13] 73% | [14] 101% | [15] 91.5% | [16] 74.2% | [17] 101% | [18] 66.9% | [19] 62.3%

Cc1cc(Nc2nc(N3CCOCC3)nc3ccccc23)n[nH]1
active: [3] -15.3% | [16] 9.88% | [17] -13.4%
inactive: [1] 38.7% | [2] 68.4% | [20] 93.2% | [5] 59.9% | [7] 45.7% | [8] 63.3% | [9] 72.2% | [10] 51.5% | [12] 60.2% | [13] 35.4% | [14] 47.2% | [15] 32.8% | [18] 65.6% | [19] 58.4%

CCN(CC)CCCC(C)NCCCNc1cccc2cccnc12 (stereo not drawn)
inactive: [1] 104% | [2] 92% | [3] 89.9% | [4] 91.4% | [5] 87.3% | [6] 98.5% | [7] 90.4% | [8] 85.3% | [9] 123% | [10] 112% | [11] 101% | [12] 86.5% | [13] 72.2% | [14] 97.7% | [15] 108% | [16] 98.4% | [17] 81.8% | [18] 96.9% | [19] 94.1%

Cc1ccc(/C=C2\Oc3cc(OCC(=O)c4ccc(Cl)cc4)ccc3C2=O)cc1
inactive: [1] 93.1% | [2] 104% | [3] 103% | [4] 97.5% | [5] 428% | [6] 86.3% | [7] 92.7% | [8] 98.8% | [9] 48.4% | [10] 79.2% | [11] 107% | [12] 116% | [13] 73.6% | [14] 130% | [15] 95.2% | [16] 101% | [17] 113% | [18] 176% | [19] 102%

CC(=O)Oc1cc2cnc3c4cc(OC(C)=O)c(OC(C)=O)cc4ccc3c2cc1OC(C)=O
inactive: [1] 25.1% | [2] 17.4% | [20] 33.9% | [5] 21.6% | [8] 10.6% | [9] 42.7% | [10] 56.3% | [12] 14.6% | [14] 21.8% | [15] 15.3%
active: [3] -5.27% | [7] -22% | [13] -2.09% | [16] 6.51% | [17] -15.6% | [18] -6.55% | [19] -6.19%

NS(=O)(=O)c1ccc(Nc2nc3n[nH]c(Nc4ccccc4)c3c(=O)[nH]2)cc1
inactive: [1] 108% | [2] 101% | [3] 70.8% | [4] 101% | [5] 92.1% | [6] 99% | [7] 105% | [8] 101% | [9] 111% | [10] 101% | [11] 107% | [12] 103% | [13] 74.9% | [14] 106% | [15] 109% | [16] 88.7% | [17] 88.9% | [18] 105% | [19] 89.2%

Cn1c2ccccc2c2c3[nH]c(=O)[nH]c(=O)c3c3c4ccccc4n(C)c3c21
inactive: [1] 24.2% | [2] 14.4% | [4] 21.9% | [5] 41.1% | [6] 29.3% | [7] 43% | [8] 22.5% | [9] 27.2% | [10] 67% | [11] 29% | [12] 33.7% | [13] 11.8% | [14] 36.4% | [16] 41.5% | [18] 52.9% | [19] 49.4%
active: [3] -38.4% | [15] 7.31% | [17] -4.05%
